The text below walks through data of PMC12136788.

T1: UNK ZnF1-3 (human, UniProt Q9C0B0 31-174)
T1 sequence: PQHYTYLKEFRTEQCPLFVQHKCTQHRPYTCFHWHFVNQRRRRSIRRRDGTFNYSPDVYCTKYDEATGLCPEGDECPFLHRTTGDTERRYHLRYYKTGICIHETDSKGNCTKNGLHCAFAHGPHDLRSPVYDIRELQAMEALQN

B1: chr3:10015032:10015033:+_ENSMUSG00000027533_ENSMUST00000029046|mus_mus|mus_mus_mus_hu_True|1_28 (ssRNA)
RNA: GGGAGUUCUACAGUCCGACGAUCGUUUUUACCAUCACAAGUGAUGAUACAAUCUGGCUUGGCCAUUGCGCCCAUUUUUCGCAAAGCUAUUCCCACUCCUAGCUCCUUCAUGUACUCAUCAAAGCCUUUGCUGUCCAUCAGGCGCAACAGAGGAUUGAGCAUCA
B2: chr7:151048522:151048523:+_ENSG00000013374_ENST00000566856|hu_mus|hu_hu_hu_mus_True|18_78 (ssRNA)
RNA: GGGAGUUCUACAGUCCGACGAUCCUGUUUCUUAUUUAUUACGAUCUUGAUGUAAUUUUCUUGAAGUCCGAAAGUUUCAGCUAUUUGACACCUCAGGUCUCUACCAGUGACAUGCAAUCGGGUCUCCAACAAGCUUUUCUUAUCCAACAGAGGAUUGAGCAUCA
B3: chr19:7991675:7991676:-_ENSG00000104980_ENST00000595831|hu_hu|motif|central (ssRNA)
RNA: GGGAGUUCUACAGUCCGACGAUCCCAAAUCUCAGGCUUAUGCACAAGAUGGAAGAGCACUGUUAAAAUUAAAAAAUGGACCGGAAGUGGCUUGGCUGACGUGGCUAGCGGGCCACUGAGCCGCGGGUCCCGGGUCCCACCCUGCAACAGAGGAUUGAGCAUCA
B4: chr7:54825262:54825263:-_ENSG00000132432_ENST00000352861|hu_hu|motif|central (ssRNA)
RNA: GGGAGUUCUACAGUCCGACGAUCCCGACUUGGCUCAACAAACUGCAUUACCUGAUCCAUGACUGCCUACCCAACCGACACCGGAAAUGCCAGGGACACGUAGCACUGGAGCUUGCUGAUGGAGGCCCACCGGAACCGGAAUCCCAACAGAGGAUUGAGCAUCA
B5: chr9:100883651:100883652:-_ENSG00000106789_ENST00000375077|hu_mus|FALSE|FALSE (ssRNA)
RNA: GGGAGUUCUACAGUCCGACGAUCUCCCAAGGCAAGAAGGAAGGAGCCGAGGGCGGCUUUGCUGCUUGGGUGGUCACUGUGUCAGGGGGCAGUGUUGCUCCAUUAGCCCAAGAACAUAAAAACAUAAUCUUAAAAAAAUAUGACCAACAGAGGAUUGAGCAUCA
B6: 193332725_193333477_540_CDS_ENSG00000198836_ENST00000392438|human|control|control (ssRNA)
RNA: GGGAGUUCUACAGUCCGACGAUCCCACUGAUCAAAAGUCUUUUUGGCUGUGUAGCCACCCCCAACAGCCGAUCCUAGUAUGAGAUAGCGAAGUUUUAAGAGUCUCGUAGCUAAUCUUGCUGGCCAAAAAUUCCUGCGAGGCUGCAACAGAGGAUUGAGCAUCA
B7: chr11:46405157:46405158:+_ENSG00000110492_ENST00000395566|hu_hu|hu_hu_hu_mus_False|1_98 (ssRNA)
RNA: GGGAGUUCUACAGUCCGACGAUCCCCUCCCCACUUUGGCUGGGGAGUGUGGGCGUGAGAGGACAGGCGUGAUUGACAGAGCUGACAGGAAGACAAAAGGCACUGGUGGGUUAUAUCUUGGGCCUGUGGGAGAGGAGGCGUGGGCAACAGAGGAUUGAGCAUCA
B8: chr19:7991675:7991676:-_ENSG00000104980_ENST00000595831|hu_hu|FALSE|FALSE (ssRNA)
RNA: B3 RNA with G82U, G83A
B9: chr1:129704038:129704039:+_ENSMUSG00000026349_ENSMUST00000027587|mus_mus|FALSE|FALSE (ssRNA)
RNA: GGGAGUUCUACAGUCCGACGAUCAGGCCAAAGCUGCCCUCCAAGUGUCGGUUGGCCUGCAUUAAUUACAGCUGUGCCUGCACACUUGUCUCAACAUCAAGUACUGAGGGAAAACGGGAAUGCACUCUGCCUCUGGUCAGUACACAACAGAGGAUUGAGCAUCA
B10: chr10:110404880:110404881:-_ENSMUSG00000035798_ENSMUST00000041723|mus_hu|motif|central (ssRNA)
RNA: GGGAGUUCUACAGUCCGACGAUCGUUUUUGUGAUACUUGUCACCAAGGUUAACUGAAACAUUGAAUGUUAAAAGCAAUCGGGUUGGAUCCACACUAUGUGUUCUAUAUGCUGCCCACAUUAAAGGCGUCAUUCCAUUCUGAUCCAACAGAGGAUUGAGCAUCA
B11: 23688267_23688387_1410_3pUTR_ENSMUSG00000048439_ENSMUST00000049887|mouse|control|control (ssRNA)
RNA: GGGAGUUCUACAGUCCGACGAUCUGAAUUUGUGGUGUUCUGCUGCUCAGCUUCCCAGACUGUAGGCAUGCAGGACAUGCCUGGCUAAGGCAUUCUUUCUGUAUUUAAACCUGACCUUUAUACAGUCAGAAGCUCGACCGGUGGCAACAGAGGAUUGAGCAUCA
B12: chr2:228221723:228221724:+_ENSG00000168958_ENST00000354503|hu_mus|FALSE|FALSE (ssRNA)
RNA: GGGAGUUCUACAGUCCGACGAUCGACCAUUUCUCUUUUAGCACGCUCUUUAUUCUCCUCUUCCAGAAGUUGGAGACGUCUAUUUAAUUUGAUUAUCUGACGUCUUAAUGAAGCUGCAUCUACCACAGUCAUGUCAUCUGAAGCCAACAGAGGAUUGAGCAUCA
B13: 60766941_60767061_3855_CDS_ENSG00000011028_ENST00000303375|human|control|control (ssRNA)
RNA: GGGAGUUCUACAGUCCGACGAUCGAAGGCCUGGGUGUAGGGGUCGGGCACGUAGGCCAGGCUGGCAUUGCGGCUCUCACACAGCAGGAGGGCAUCGUGCCAGCGCAGCGGCUUCUGAAGCAGCCGGAAGGUGCCGUUGAGGUACAACAGAGGAUUGAGCAUCA
B14: chr3:196311055:196311056:+_ENSG00000174013_ENST00000440469|hu_hu|FALSE|FALSE (ssRNA)
RNA: GGGAGUUCUACAGUCCGACGAUCGACCUUUGGAAGUCCUCUAAAAGCAACCCCCAGGAACUCAUAUCCACGUUCAAAAGCUAAAGUCUUAUCUUCCAUGUCCAAGAUGACUCGAAUUCUUUCUCCUAUCUGAUAUUUUGGUGCCAACAGAGGAUUGAGCAUCA
B15: 32740819_32743422_11525_CDS_ENSG00000115760_ENST00000421745|human|control|control (ssRNA)
RNA: GGGAGUUCUACAGUCCGACGAUCCAGCAUCAACUGUAAAAAUAAUCUUCGUAUAAACCCUGAAAUGUUCCCAGAUGUUGGAAGGUUCCCUCUUUGAGGAGAUGUCUGAAAUAGUUCACAAAGAACCUGUGCCAUCAGCUUUUGCAACAGAGGAUUGAGCAUCA
B16: chr1:32661602:32661603:+_ENSG00000084652_ENST00000373610|hu_hu|FALSE|FALSE (ssRNA)
RNA: GGGAGUUCUACAGUCCGACGAUCCAGCAUCCCUCUUCCUUGGAAGGUCCUCAAUACAAACACUGUCAUGUGCAAAAAAAAAAGAAAAAGAAAAAAAAAAAAAAAGAAAAAGAAAUAAAGAAAAAAACACCUUCAGAAAUAAUCCAACAGAGGAUUGAGCAUCA
B17: chrX:71549762:71549763:+_ENSMUSG00000019087_ENSMUST00000019231|mus_mus|mus_mus_mus_hu_False|28_98 (ssRNA)
RNA: GGGAGUUCUACAGUCCGACGAUCAAACCCGUGUACUCACUCUUAACAGCACAACAUCACCAGAAAACGAUAACGACAGCCAAGCAGGACAGACAGUUAAGUAGUACUUCCACACCUCCAAACUCAGGGAGCCCUAUAACCUUACAACAGAGGAUUGAGCAUCA
B18: chrX:71549762:71549763:+_ENSMUSG00000019087_ENSMUST00000019231|mus_mus|mus_mus_mus_hu_False|28_88 (ssRNA)
RNA: GGGAGUUCUACAGUCCGACGAUCAAACCCGUGUACUUCUUAUUGUUACAUCACCCCCACCAGAAAACGAUAACGACAGCCAAGCAGGACAGACAGUUAAGUAGUACUUCCACACCUCCAAACUCAGGGAGCCCUAUAACCUUACAACAGAGGAUUGAGCAUCA
B19: chr2:140009677:140009678:+_ENSMUSG00000027384_ENSMUST00000044825|mus_mus|FALSE|FALSE (ssRNA)
RNA: GGGAGUUCUACAGUCCGACGAUCGCUGCUAACCACCAGGUCAAACGUGUUUUCUUGGAAGGGAAGGAAUUCUUCAUCAGCUAAAAUAUUCACAGUAGGAAUAUCUGUUUCUAAAGAAUUUUUCAAAGCAUGCUCUGCAAUGUCCAACAGAGGAUUGAGCAUCA
B20: 112506700_112506820_3235_3pUTR_ENSMUSG00000032727_ENSMUST00000109272|mouse|control|control (ssRNA)
RNA: GGGAGUUCUACAGUCCGACGAUCAAUAAAUACCCUCCCGUCCAGUCACUAGGACCACUACCUCCUACCUACUCUUCAGCACGACCUUGAAGCGACUCACACUUAUAAACAGCAACACAACUAGGAAAAUAAAAAAAAAAAUCACAACAGAGGAUUGAGCAUCA
B21: chr3:41266445:41266446:+_ENSG00000168036_ENST00000349496|perfect_dup|FALSE|FALSE (ssRNA)
RNA: GGGAGUUCUACAGUCCGACGAUCCAUAGCAGCUCGUACCCUCUGAGCUCGAGUCAUUGCAUACUGUCCAUCAAUAUCAGCUACUUGUUCUUGAGUGAAGGACUGAGAAAAUCCCUGUUCCCACUCAUACAGGACUUGGGAGGUCAACAGAGGAUUGAGCAUCA
B22: chrX:140365796:140365797:-_ENSMUSG00000031285_ENSMUST00000033642|mus_mus|mus_mus_mus_hu_False|28_108 (ssRNA)
RNA: GGGAGUUCUACAGUCCGACGAUCCUUCUCAUUACUUAGUGCCUGCAAGGUUCUGGUUCGGUAGAAGCUACAGUGGGCGCUGUGAGUGGGGCUAGGCAACCCAUUCAUCCGUGACCCUCGCAUGUUCCUGGAUGUCUUAUCUCUCAACAGAGGAUUGAGCAUCA

Positions count from the first letter of the chain named. Whole data set: some 24,000 sequences, median “enrichment r” near 0.99, cut for the highest 2% near 3.7. This is one part of a sample in which the highest values are shown more often than they occur.

In this test the target is T1, UNK ZnF1-3. Briefly: nsRBNS (natural sequence RNA bind-n-seq); RBNS binding buffer (assumed for nsRBNS): 25 mM Tris pH 7.5, 150 mM KCl, 3 mM MgCl2, 0.01% Triton X-100, 500 ug/ml BSA, 20 U/ml SUPERase-In, 4 C; UNK is unkempt and MSI1 is Musashi-1; names of the RNAs are library labels; protein concentration not given here; high values mean tight binding.
Regarding B1, the binding signal came to 0.662 enrichment R. To B2 belongs 0.639 enrichment R; to B3, 3.81 enrichment R; to B4, 1.13 enrichment R. The value for B5 was 2.88 enrichment R; that for B6 was 1.11 enrichment R.

Consider B7, for which the binding signal came out at 2.22 enrichment R. B8: the binding signal was found to be 4.68 enrichment R. The value for B9 was 0.746 enrichment R. The value for B10 was 0.601 enrichment R; that for B11 was 0.457 enrichment R. To B12 belongs 0.795 enrichment R; to B13, 0.939 enrichment R. For the molecule B14, the binding signal was 1.13 enrichment R. To B15 belongs 1.97 enrichment R. The value for B16 was 4.33 enrichment R.

As for B17, the binding signal was 1.72 enrichment R.

In turn, B18 had a binding signal of 1.85 enrichment R. Regarding B19, the binding signal turned out to be 1.19 enrichment R.

Molecule B20 came in with a binding signal of 4.38 enrichment R. Consider B21, for which the binding signal stood at 0.798 enrichment R. To B22 belongs 0.752 enrichment R.
